Screens from PubChem.
This is a sample that favours compounds with a hit; in the whole collection about 6.3% have one here.
VP16 counter: counter-screen for ROR gamma inhibitors: Gal4-VP16 reporter; hit rate 3.5% among 310,000; Drosophila S2 Gal4-VP16 UAS-luciferase, luminescence, 20 h; Potency, µM (series often up to 53.6 µM), inactives show top-dose activity, negative = inhibition, hits mostly inhibitors;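 also: Gal4-VP16 expression switched on by copper sulfate through the metallothionein promoter; % is scaled to controls: 0 for no effect and ±100 for the full control effect; nearly all actives have a fitted effect of over 50% in size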
TGFb inhibitor: TGF-b pathway inhibition. Potency, µM (top dose mostly 46.1 µM), for inactives: at the top dose activity, negative = inhibition, actives largely listed as inhibitors. hit rate 1.2% among 410,000. AID 588855. HepG2 CAGA-GFP TGF-b/SMAD3 reporter, GFP fluorescence, 18 h; TGF-beta stimulated, 500 pg/mL final; also: % is scaled to controls: 0 for no effect and ±100 for the full control effect; nearly all actives have a fitted effect of over 65% in size
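Inhibition was scored as loss of TGF-beta-induced (500 pg/mL final, 18 hours, 37 degrees C) GFP in HEPG2 cells carrying a CAGA-GFP reporter, in DMEM with 1% FBS. Well GFP was summed per cell; Activity was normalised to unstimulated and stimulated DMSO wells, then concentration-response fitting.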
RORgamma inh: inhibitors of mouse ROR gamma transcriptional activity. Drosophila S2 Gal4-RORgamma UAS-luciferase reporter, 20 h. Potency, µM (highest dose often 53.6 µM), for inactives: at the top dose activity change, negative = inhibition, most hits filed as inhibitors. P51450. hit rate 5.4% among 310,000; also: % is scaled to controls: 0 for no effect and ±100 for the full control effect; nearly all actives have a fitted effect of over 60% in size
Target sequence (P51450 whole entry, looked up, the tested form may be a part): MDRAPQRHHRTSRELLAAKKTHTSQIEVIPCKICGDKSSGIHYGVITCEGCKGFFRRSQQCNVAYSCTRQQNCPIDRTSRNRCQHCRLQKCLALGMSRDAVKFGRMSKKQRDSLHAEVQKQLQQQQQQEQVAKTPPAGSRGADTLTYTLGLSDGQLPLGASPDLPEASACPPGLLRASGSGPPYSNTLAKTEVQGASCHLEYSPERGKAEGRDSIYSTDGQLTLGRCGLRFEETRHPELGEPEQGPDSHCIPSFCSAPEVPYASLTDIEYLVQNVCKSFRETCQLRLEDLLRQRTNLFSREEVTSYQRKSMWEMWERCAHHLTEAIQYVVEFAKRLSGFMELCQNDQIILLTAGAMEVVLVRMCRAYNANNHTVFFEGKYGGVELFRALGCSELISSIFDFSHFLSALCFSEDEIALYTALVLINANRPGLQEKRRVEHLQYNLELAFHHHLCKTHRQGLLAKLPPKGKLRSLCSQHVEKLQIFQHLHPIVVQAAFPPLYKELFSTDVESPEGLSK
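Luciferase reporter read in Schneider cells carrying Gal4-RORγ (mouse) and UAS-Photinus luciferase; cells given compound 1 h before 700 uM copper sulfate induction, then incubated 20 h at ambient temperature.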
ATXN2 expr inh: ATXN2 expression inhibition; hit rate 0.72% among 360,000; HEK-293 ATXN2-luciferase reporter, luminescence, 24 h; Potency, µM (highest dose often 57 µM), for the others: at the top dose activity change, negative = inhibition, actives largely listed as inhibitors; also: % is scaled to controls: 0 for no effect and ±100 for the full control effect; nearly all actives have a fitted effect of over 55% in size
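ATXN2-luciferase reporter cells (luciferase flanked by upstream and downstream ATXN2 gene portions) were treated 24 h at 37 °C with compounds at up to 57 uM. SteadyGlo luminescence gave expression; GF-AFC fluorescence gave viability.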
HepG2 viability: counter-screen for TGF-b inhibitors: cytotoxicity in HepG2 cells; HepG2 CAGA-GFP viability, ATP luminescence, 18 h; Potency, µM (highest dose often 46.1 µM), without a hit: at the highest dose activity change, negative = cytotoxicity, actives largely listed as cytotoxic; hit rate 0.76% among 410,000
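HepG2 CAGA-GFP cells (1000/well, DMEM with 1% FBS) received compound, then TGF-beta at 500 pg/mL final, and were incubated 18 hours at 37 degrees C. Viability was read by CellTiter-Glo luminescence. Media-only wells were set as complete cell-killing and DMSO as no toxicity.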
S2 tox: cell viability loss in ATXN counter-screen | AID 651635 | hit rate 0.49% among 400,000 | S2 cells (HEK-293 line with an ATXN2-luciferase reporter) viability, CellTiter-Fluor protease fluorescence, 24 h | Potency, µM (top dose mostly 56.7 µM), usual class: cytotoxic; also: nearly all actives have a fitted effect of over 40% in size
The depositor's hits bear a star; i = inactive; ? = inconclusive; / = no result given; ! = not active in a repeat; [ ] = another dose, or the depositor's remark. Calls follow the shape of the dose curve; as a rule, active = well fitted curve in the direction sought with a large enough effect; inconclusive = small, poorly fitted or top-dose-only effect, or another doubt; inactive = no such curve, though single readings can be large; an effect the other way counts as inactive or inconclusive. Potency is read from the fitted curve at half-maximal effect.

SMILES	VP16 counter	TGFb inhibitor	RORgamma inh	ATXN2 expr inh	HepG2 viability	S2 tox
Cc1ccccc1S(=O)(=O)Cc1ccc(C(=O)NCc2ccccc2Cl)o1	/	?	/	-7%	-28%	i
Nc1c(N(CCC2=CCCCC2)C(=O)COc2ccc(F)cc2Cl)c(=O)[nH]c(=O)n1Cc1ccccc1	/	3.2µM*	/	11µM*	3.5µM*	/
O=C(Nc1cccc(-c2cn3ccccc3n2)c1)c1cc2ccccc2oc1=O	8.9µM*	3%	?	?	-9%	/
Oc1ccc(/C=N/Nc2nc(-c3cccnc3)nc3ccccc23)c(O)c1	11µM*	?	?	-19%	-42%	i
Cc1ccccc1-n1c([C@@H]2C[C@H]2c2ccccc2)n[nH]c1=S	?	24%	5µM*	-4%	2%	i
Cc1ccc(OCc2nc3ccccc3n2CCOc2ccc(Cl)cc2)cc1	/	?	/	?	-59%	?
O=C(N/N=C\c1cc(Cl)ccc1O)c1ccc(S(=O)(=O)N2CCCCC2)cc1	3.5µM*	-33%	5µM*	2.5µM*	-35%	i
COc1cc2ccnc(C=NO)c2cc1OC	/	-2%	/	/	-35%	i
COC1CC2CCC(C)[C@](O)(O2)C(=O)C(=O)N2CCCCC2C(=O)OC(C(C)CC2CCC(O)C(OC)C2)CC(=O)C(C)/C=C(/C)C(O)C(OC)C(=O)C(C)CC(C)C=CC=C/C=C\1C (some centres undefined)	?	/	-22%	/	/	/
Cc1ccc(C)c(NC(=O)c2cc(S(=O)(=O)NCCC3=CCCCC3)ccc2F)c1	/	?	/	/	-20%	/
CCOc1ccc(C(c2c(NC(=O)c3ccccc3)sc(C)c2C)N2CCN(CCO)CC2)cc1 (centres undefined)	?	?	34%	-9%	11µM*	?
CCc1ccc(NC(=O)CSc2c(C)cnc3c2c(=O)n(C)c(=O)n3C)cc1	/	-22%	/	3%	-9%	i
COc1ccc(NC(=S)N(CCc2ccc(OC)c(OC)c2)Cc2ccccn2)cc1	-21%	-15%	?	-12%	5%	i
Nc1c(-c2ccccc2)cnn1-c1ccc(C(=O)O)cc1	?	20%	10µM*	-34%	-9%	i
Cc1ccc(SC2=NS(=O)(=O)c3ccccc32)c(C)c1	/	-22%	/	/	-11%	/
Cc1cc(=O)n2[nH]cc(-c3ccccc3)c2n1	?	-9%	?	-9%	-20%	i
Cc1ccc(C)c(NC(=S)N/N=C/C(C)c2ccccc2)c1 (centres undefined)	7.1µM*	-1%	0.56µM*	-7%	-2%	i
COc1cc(/C=N/Nc2nncc3ccccc23)cc(OC)c1OC	11µM*	28%	?	/	-53%	i
O=C(Cn1c(=S)[nH]c2ccccc21)c1ccccc1	?	-10%	10µM*	6%	-15%	i
COC(=O)c1ccc2c(=O)n(-c3ccccc3)c(=S)[nH]c2c1	?	-10%	1.8µM*	-4%[11.3 µM]	-18%	?
COc1ccc(-c2csc(NC(=S)NC(=O)c3ccco3)n2)cc1	-2%	-1%	7.1µM*	/	-13%	?
Nc1[nH]c(N=NC(=O)c2ccccc2O)c2ccccc12	?	?	?	4%	-22%	i
c1ccc2c(C(c3c[nH]c4ccccc34)c3c[nH]c4ccccc34)c[nH]c2c1	/	?	/	/	-110%	/
Clc1ccccc1OCCCCn1ccnc1	/	-25%	4%[0.365 µM]	7%	-4%	i
COc1ccccc1NC(=S)N(Cc1ccccc1)Cc1ccccn1	?	3%	11µM*	-13%	-22%	i
